Inhibition data for 40 molecules are collected here from PubChem BioAssay.

The structures appear in SMILES notation. Active and inactive are the calls of the source. No rule for the calls is given here.

The target in this assay is Pantothenate synthetase (Mycobacterium tuberculosis (strain ATCC 25618 / H37Rv)) (UniProt P9WIL5). Kind of assay: Recombinant Mtb pantothenate synthetase (PanC) inhibitors, coupled enzyme, confirmatory (AID 375).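 Also: 0% = full reaction with vehicle and 100% = no enzyme background.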 The following applies: coupled enzyme assay; at 10 µM, stronger effect = higher value.
Chain of Pantothenate synthetase (Mycobacterium tuberculosis (strain ATCC 25618 / H37Rv)) (P9WIL5 whole entry, looked up): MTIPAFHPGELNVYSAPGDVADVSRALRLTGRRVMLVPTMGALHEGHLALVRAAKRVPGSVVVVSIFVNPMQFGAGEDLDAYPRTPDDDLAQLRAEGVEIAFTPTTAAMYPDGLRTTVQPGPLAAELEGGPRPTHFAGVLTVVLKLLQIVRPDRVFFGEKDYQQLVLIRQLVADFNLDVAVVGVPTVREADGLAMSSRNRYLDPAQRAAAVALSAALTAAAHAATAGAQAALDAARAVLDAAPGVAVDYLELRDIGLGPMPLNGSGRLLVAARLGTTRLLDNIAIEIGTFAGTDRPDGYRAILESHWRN
Take `O=C(c1ccc(S(=O)(=O)N2CCOCC2)cc1)N(c1ccc(F)cc1)C1C=CS(=O)(=O)C1` (stereo not given): the inhibition (as a rule, the change of the read-out against control, counted positive when it falls) was 0% (inactive).

On to `Cc1cccc(Nc2nc3c(c(=O)n(C)c(=O)n3C)n2Cc2ccccc2)c1`, for which the inhibition was 5% (inactive).

As to `COc1cc2c(cc1OC)C(c1cccnc1)CC(=O)N2` (stereo not given), the inhibition was 5% (inactive). In the case of `CC(c1ccccc1)n1cnc2ccccc21` (stereo not given) it was 0% (inactive). As for `CC1(C)Cc2c(sc3c2C2=NCCN2C=N3)CS1`, the figure is 3% (inactive); as for `COc1ccc(OCc2nc(C#N)c(N3CCN(c4ccc(OC)cc4)CC3)o2)cc1`, 2% (inactive). Turning to `CSC1=C(C#N)C(c2ccc(C)cc2)C2=C(CCCC2=O)N1` (stereo not given), the inhibition is 0% (inactive). As for `CCOc1ccc(-c2cn(S(=O)(=O)c3cccc4nsnc34)nc2N)cc1`, the figure is 0% (inactive); as for `O=C(CS(=O)(=O)Cc1ccccc1)Nc1nc2ccccc2s1`, 0% (inactive); as for `COc1ccc(S(=O)(=O)Nc2cc(C)on2)cc1OC`, 0% (inactive). In the case of `Cc1ccc2[nH]c3c(c2c1)CN(C(=O)CN1CCN(c2cccc(C)c2C)CC1)CC3` it was 0% (inactive); in that of `O=C(Cc1nn[nH]n1)NCCC1=CCCCC1`, 4% (inactive). With `CCOc1ccc(-c2nnc(SCC(=O)N3CCN(c4ccccc4)CC3)o2)cc1`, the inhibition was 0% (inactive). In the case of `COc1cccc(N2CCN(CC(=O)c3c[nH]c4ccc(OC)cc34)CC2C)c1` (stereo not given) it was 2% (inactive); in that of `Cc1c(NC(=O)C(C)OC(=O)c2cc3c4ccccc4n(C)c3s2)c(=O)n(-c2ccccc2)n1C` (stereo not given), 0% (inactive).

Take `COC(=O)C(CC(C)C)NC(=O)CSc1nc(-c2ccccc2)c(C#N)c(=O)[nH]1` (stereo not given): the inhibition was 0% (inactive). In the case of `COc1ccc(C(=O)Cn2nnc(-c3cccs3)n2)cc1` it was 0% (inactive); in that of `O=S(=O)(NCCCCCNS(=O)(=O)c1ccccc1)c1ccccc1`, 6% (inactive); in that of `Cc1ccc(S(=O)(=O)N2CCN(c3nc(C(C)C)c4c(c3C#N)CC(C)(C)OC4)CC2)cc1`, 0% (inactive). In the case of `CC1=C(C(=O)NC2CCC(C)CC2)C2(CCC(C)CC2)OC1=O` (stereo not given) it was 2% (inactive); in that of `CC(C)(C)NC[C@H](O)COc1nsnc1N1CCOCC1`, 2% (inactive); in that of `CC(Sc1nnnn1C)C(=O)Nc1ccc(Oc2ccccc2)cc1` (stereo not given), 0% (inactive). In the case of `CN(C(=O)c1ccc(S(=O)(=O)NC2CCCC2)cc1)C1CCCCC1` it was 5% (inactive); in that of `Cc1ccc2cc(CN(CCN3CCCC3)C(=O)Nc3ccc(F)cc3)c(=O)[nH]c2c1C`, 0% (inactive); in that of `O=C(Cn1cnc2c(cnn2-c2ccc(F)cc2)c1=O)N1CCN(c2ccccc2)CC1`, 0% (inactive). Take `CC(=O)Nc1c(-c2ccc(F)cc2)nc2ccccn12`: the inhibition is 0% (inactive).

As for `COC(=O)c1cc(O)c(OCc2ccccc2)c(O)c1`, the inhibition was 0% (inactive). In the case of `O=C(O)c1ccc(CSc2ncn[nH]2)cc1` it was 1% (inactive); in that of `CCc1nnc(SCC(=O)NC2CCCCC2)nc1CC`, 1% (inactive). In the case of `CCN(CCNC(=O)CS(=O)(=O)Cc1nc(-c2cccc(OC)c2)oc1C)c1ccccc1` it was 0% (inactive); in that of `CCOc1ccc(C(=O)N2CCC(C(=O)c3ccc4c(c3)OCCO4)CC2)cc1`, 7% (inactive). As for `COC(=O)c1cc(Br)ccc1-c1ccc(/C=N/n2nnnc2N)o1`, the figure is 7% (inactive); as for `CC1(C)CNC(=O)CC(C)(C)N1O`, 0% (inactive); as for `Cc1cc(N2C(=O)C3C4C=CC(C4)C3C2=O)ccc1Br` (stereo not given), 0% (inactive).

As to `COc1ccc(/C=N/n2cc(-c3ccc(OC)cc3)nc2N)cc1`, the inhibition is 0% (inactive). As to `COc1ccc(S(=O)(=O)Nc2ccc(Cl)cn2)c(C)c1C`, the inhibition is 1% (inactive). As for `CCn1c(=S)ccc2ccc(OC)cc21`, the figure is 0% (inactive); as for `COC(=O)C1=C(C)NC2=C(C(=O)CCC2)C1c1coc2ccccc2c1=O` (stereo not given), 6% (inactive); as for `C=CCn1cnc2c(c1=O)c1nc3ccccc3nc1n2-c1ccc(C)cc1`, 0% (inactive). In the case of `COc1ccc(C)cc1S(=O)(=O)Nc1cccnc1` it was 0% (inactive).
